Laboratory results: PubChem BioAssay AID1159580 (chemical genetic matrix, 2015)
About 2,000 (36%) of roughly 5,500 compounds were called active. About 18% were inconclusive and are not listed. Rule as the data show it: active = normalized growth mostly below about 0.91 (no sharp cut-off); inconclusive = no clear call, values can overlap the other calls; inactive = mostly above about 0.92. Some of the results follow.

Assay: chemical genetic growth profiling, strain panel (AID 1159580);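 also: tested at 20 µM; growth read once vehicle control cultures reached saturation at 30 °C; 1 = growth at the plate median or of vehicle wells; lower values mean less growth of the strain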
Conditions: growth OD

Measured: normalized growth

NCC(=O)CCC(=O)O
inactive: S. cerevisiae deletion strains, locus YJR075W, strain HOC1, stronger effect = lower value 1.02 | S. cerevisiae deletion strains, locus YKL009W, strain mrt4, stronger effect = lower value 1.07 | S. cerevisiae deletion strains, locus YKL068W, stronger effect = lower value 0.995 | S. cerevisiae deletion strains, locus YKL085W, strain MDH1 (second series), stronger effect = lower value 0.997 | S. cerevisiae deletion strains, locus YKL085W, strain MDH1, stronger effect = lower value 0.997 | S. cerevisiae deletion strains, locus YKL160W, strain elf1, stronger effect = lower value 0.98 | S. cerevisiae deletion strains, locus YKL190W, strain CNB1, stronger effect = lower value 1.01 | S. cerevisiae deletion strains, locus YKR001C, strain vps1, stronger effect = lower value 0.982 | S. cerevisiae deletion strains, locus YKR026C, strain gcn3, stronger effect = lower value 0.981 | S. cerevisiae deletion strains, locus YKR091W, strain srl3, stronger effect = lower value 0.981 | S. cerevisiae deletion strains, locus YLL001W, strain dnm1, stronger effect = lower value 0.93 | S. cerevisiae deletion strains, locus YLL026W, stronger effect = lower value 0.982 | S. cerevisiae deletion strains, locus YLL041C, strain sdh2, stronger effect = lower value 0.987 | S. cerevisiae deletion strains, locus YLR027C, strain aat2, stronger effect = lower value 0.98 | S. cerevisiae deletion strains, locus YLR039C, strain RIC1, stronger effect = lower value 1.03 | S. cerevisiae deletion strains, locus YLR058C, strain SHM2, stronger effect = lower value 1.01 | S. cerevisiae deletion strains, locus YLR102C, strain apc9, stronger effect = lower value 0.983 | S. cerevisiae deletion strains, locus YLR113W, strain HOG1, stronger effect = lower value 1.03 | S. cerevisiae deletion strains, locus YLR221C, strain rsa3, stronger effect = lower value 1.03 | S. cerevisiae deletion strains, locus YLR258W, strain gsy2, stronger effect = lower value 0.994 | S. cerevisiae deletion strains, locus YLR262C, strain YPT6 (second series), stronger effect = lower value 0.958 | S. cerevisiae deletion strains, locus YLR262C, strain YPT6, stronger effect = lower value 1.05 | S. cerevisiae deletion strains, locus YLR268W, strain sec22, stronger effect = lower value 0.953 | S. cerevisiae deletion strains, locus YLR320W, strain mms22, stronger effect = lower value 0.976 | S. cerevisiae deletion strains, locus YLR330W, strain CHS5, stronger effect = lower value 1.01 | S. cerevisiae deletion strains, locus YLR342W, strain FKS1 (second series), stronger effect = lower value 1.03 | S. cerevisiae deletion strains, locus YLR342W, strain FKS1, stronger effect = lower value 0.959 | S. cerevisiae deletion strains, locus YLR357W, strain rsc2, stronger effect = lower value 0.954 | S. cerevisiae deletion strains, locus YLR370C, strain arc18, stronger effect = lower value 1.01 | S. cerevisiae deletion strains, locus YLR371W, strain rom2, stronger effect = lower value 0.988 | S. cerevisiae deletion strains, locus YLR384C, strain iki3, stronger effect = lower value 0.997 | S. cerevisiae deletion strains, locus YLR418C, strain cdc73, stronger effect = lower value 0.994 | S. cerevisiae deletion strains, locus YML016C, strain PPZ1, stronger effect = lower value 1.01 | S. cerevisiae deletion strains, locus YML032C, strain rad52, stronger effect = lower value 0.981 | S. cerevisiae deletion strains, locus YML120C, strain ndi1, stronger effect = lower value 0.983 | S. cerevisiae deletion strains, locus YML124C, strain tub3, stronger effect = lower value 0.997 | S. cerevisiae deletion strains, locus YMR058W, strain fet3, stronger effect = lower value 0.984 | S. cerevisiae deletion strains, locus YMR078C, strain ctf18, stronger effect = lower value 0.991 | S. cerevisiae deletion strains, locus YMR125W, strain sto1, stronger effect = lower value 0.977 | S. cerevisiae deletion strains, locus YMR129W, stronger effect = lower value 0.99 | S. cerevisiae deletion strains, locus YMR205C, strain PFK2, stronger effect = lower value 0.976 | S. cerevisiae deletion strains, locus YMR223W, strain ubp8, stronger effect = lower value 0.998 | S. cerevisiae deletion strains, locus YMR231W, strain pep5, stronger effect = lower value 0.972 | S. cerevisiae deletion strains, locus YMR263W, strain SAP30, stronger effect = lower value 1.01 | S. cerevisiae deletion strains, locus YMR307W, strain GAS1, stronger effect = lower value 1.05 | S. cerevisiae deletion strains, locus YNL067W, strain RPL9B, stronger effect = lower value 0.997 | S. cerevisiae deletion strains, locus YNL071W, strain lat1, stronger effect = lower value 0.995 | S. cerevisiae deletion strains, locus YNL128W, strain TEP1, stronger effect = lower value 1.02 | S. cerevisiae deletion strains, locus YNL153C, strain GIM3, stronger effect = lower value 1 | S. cerevisiae deletion strains, locus YNL183C, strain NPR1, stronger effect = lower value 0.986 | S. cerevisiae deletion strains, locus YNL209W, strain ssb2, stronger effect = lower value 0.997 | S. cerevisiae deletion strains, locus YNL233W, strain BNI4, stronger effect = lower value 1.02 | S. cerevisiae deletion strains, locus YNL248C, strain rpa49, stronger effect = lower value 1 | S. cerevisiae deletion strains, locus YNL250W, strain rad50, stronger effect = lower value 0.993 | S. cerevisiae deletion strains, locus YNL271C, strain bni1, stronger effect = lower value 0.98 | S. cerevisiae deletion strains, locus YNL298W, strain CLA4, stronger effect = lower value 0.984 | S. cerevisiae deletion strains, locus YNL307C, strain MCK1, stronger effect = lower value 1 | S. cerevisiae deletion strains, locus YNL322C, strain KRE1 (second series), stronger effect = lower value 0.964 | S. cerevisiae deletion strains, locus YNL322C, strain KRE1, stronger effect = lower value 1.02 | S. cerevisiae deletion strains, locus YNR049C, strain mso1, stronger effect = lower value 0.981 | S. cerevisiae deletion strains, locus YNR052C, strain pop2, stronger effect = lower value 0.988 | S. cerevisiae deletion strains, locus YOL006C, strain TOP1, stronger effect = lower value 0.983 | S. cerevisiae deletion strains, locus YOL012C, strain htz1 0.968 | S. cerevisiae deletion strains, locus YOL147C, strain pex11, stronger effect = lower value 0.993 | S. cerevisiae deletion strains, locus YOR001W, strain rrp6, stronger effect = lower value 0.994 | S. cerevisiae deletion strains, locus YOR061W, strain CKA2, stronger effect = lower value 1.01 | S. cerevisiae deletion strains, locus YOR069W, strain VPS5, stronger effect = lower value 1.01 | S. cerevisiae deletion strains, locus YOR070C, strain gyp1, stronger effect = lower value 0.989 | S. cerevisiae deletion strains, locus YOR080W, strain dia2, stronger effect = lower value 0.976 | S. cerevisiae deletion strains, locus YOR083W, strain WHI5, stronger effect = lower value 0.954 | S. cerevisiae deletion strains, locus YOR106W, strain vam3, stronger effect = lower value 0.956 | S. cerevisiae deletion strains, locus YOR136W, strain idh2, stronger effect = lower value 0.992 | S. cerevisiae deletion strains, locus YOR144C, strain elg1, stronger effect = lower value 0.986 | S. cerevisiae deletion strains, locus YOR184W, strain ser1, stronger effect = lower value 0.976 | S. cerevisiae deletion strains, locus YOR231W, strain MKK1, stronger effect = lower value 1.04 | S. cerevisiae deletion strains, locus YOR265W, strain rbl2, stronger effect = lower value 0.988 | S. cerevisiae deletion strains, locus YOR270C, strain vph1, stronger effect = lower value 1.01 | S. cerevisiae deletion strains, locus YOR290C, strain snf2, stronger effect = lower value 1.01 | S. cerevisiae deletion strains, locus YOR316C, strain cot1, stronger effect = lower value 0.989 | S. cerevisiae deletion strains, locus YPL051W, strain arl3, stronger effect = lower value 0.997 | S. cerevisiae deletion strains, locus YPL055C, strain LGE1, stronger effect = lower value 1.03 | S. cerevisiae deletion strains, locus YPL078C, strain atp4, stronger effect = lower value 0.948 | S. cerevisiae deletion strains, locus YPL106C, strain sse1, stronger effect = lower value 0.998 | S. cerevisiae deletion strains, locus YPL240C, strain hsp82, stronger effect = lower value 0.985 | S. cerevisiae deletion strains, locus YPL241C, strain CIN2, stronger effect = lower value 1 | S. cerevisiae deletion strains, locus YPL256C, strain CLN2, stronger effect = lower value 1.03 | S. cerevisiae deletion strains, locus YPR119W, strain clb2, stronger effect = lower value 0.983 | S. cerevisiae deletion strains, locus YPR141C, strain kar3, stronger effect = lower value 0.993 | S. cerevisiae deletion strains, locus YPR163C, strain tif3, stronger effect = lower value 0.981 | S. cerevisiae deletion strains, locus YPR167C, strain met16, stronger effect = lower value 0.986 | S. cerevisiae deletion strains, strain wtn01, stronger effect = lower value 0.99 | S. cerevisiae strains, strain wild type, stronger effect = lower value 1.01
